# Reference: PubChem BioAssay AID1285 (Columbia University Molecular Screening Center, 2008)
# About 1,600 (0.84%) of roughly 190,000 compounds were called active. The sample holds actives, similar compounds and a random draw of the others, so the mix is not that of the screen.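 Rule for the calls: active = inhibition above a set limit, derived from the sample mean plus 3 SD (cut at about 45% in these data); inconclusive = one replicate passes the limit while the other fails; inactive = the rest.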
# Assay: inhibitors of APP translation via 5'UTR reporter, primary screen, APP 5'UTR luciferase, SH-SY5Y cells (AID 1285)
# Settings: SH-SY5Y APP 5'UTR-luciferase reporter, luminescence; at 2 µM; stronger effect = higher value
row,SMILES,inhibition
1,COc1ccc(NC(=S)Nc2ccccc2Cl)cn1,-6.6% (inactive)
2,CCOc1cccc(-c2nnc3sc(COc4ccc(OC)cc4)nn23)c1,-2.3% (inactive)
3,Cc1ccc(CC2S/C(=C(/C#N)C(=O)N3CCOCC3)N(c3ccccc3)C2=O)cc1 (stereo not given),-2.7% (inactive)
4,CCN(CC)C(=O)N(CC)Cc1ccccc1,-8.7% (inactive)
5,O=C(CSc1ncn[nH]1)Nc1ccnc2ccccc12,4% (inactive)
6,Cc1nn(C)cc1/C=N/NC(=O)c1sc2ccccc2c1Cl,55.6% (active)
7,O=S1(=O)CCC(NC(=S)SCc2ccccc2Br)C1 (stereo not given),0.3% (inactive)
8,CCCOC(=O)c1[nH]c2c(c1C)C(=O)CC(c1cc(OC)c(OC)c(OC)c1)C2 (stereo not given),-2.1% (inactive)
9,COc1cccc(CC(=O)N2CCCC(CCC(=O)N3CCN(c4ccccn4)CC3)C2)c1 (stereo not given),-8.5% (inactive)
10,CCOc1cc(/C=C(/C#N)c2ccc(Cl)cc2)cc(Cl)c1OCC(=O)O,50.6% (active)
11,CCN(CC)CCCNC(=O)Cn1cnc2sc(C)c(S(=O)(=O)N3CCN(c4ncccn4)CC3)c2c1=O,-10.4% (inactive)
12,Cc1cc(/C=N/NC(N)=O)c(C)n1C1CCCCC1,-4.6% (inactive)
13,CN1CCCN(C(=O)C2CCCCC2)CC1,4.4% (inactive)
14,O=C1CCCc2c1nc(-c1cccc(Cl)c1)n2O,94.3% (active)
15,CC(=O)Nc1cccc([N+](=O)[O-])c1,-68.1% (inactive)
16,Nc1nonc1-c1nc2ccccc2n1Cc1ccc(F)cc1,-0.7% (inactive)
17,COc1cccc(OCCOc2cccc(/C=N/n3cnnc3)c2)c1,-90.8% (inactive)
18,C=CCN1C2CCCC1CC(NC(=S)Nc1cccc(OC)c1)C2 (stereo not given),-2.4% (inactive)
19,Cc1ccccc1OCCOc1ccc([N+](=O)[O-])cc1/C=N/n1cnnc1,45.2% (active)
20,COc1ccc(CC(=O)NC(C)CCc2ccccc2)cc1 (stereo not given),18.8% (inactive)
21,O=C(Nc1ccc(N2CCOCC2)cc1)c1ccc2c(c1)OCO2,-48.7% (inactive)
22,COCCNC(=O)c1ccc(-n2c(SCc3cccnc3)nc3ccccc3c2=O)cc1,-4.3% (inactive)
23,O=C(NNc1ccccn1)c1ccc(Cl)nc1,9.8% (inactive)
24,COC(=O)CSc1ncnc2c1cnn2-c1ccc(C)cc1C,-3.9% (inactive)

row,SMILES,inhibition
1,COCCn1c(C)cc(C2=NNC(=Nc3ccc(F)cc3)SC2)c1C,-82.3% (inactive)
2,COc1cccc(/C=N\NC(=O)C2=NNC(=O)C2C)c1O (stereo not given),-73.4% (inactive)
3,COc1cc(Cl)c(C)cc1NC(=O)COC(=O)c1cc(SC)ccc1Cl,6.6% (inactive)
4,Cc1ccc(S(=O)(=O)N(CC(=O)NN=C2CCN(C)CC2)c2ccc(F)cc2)cc1,-21% (inactive)
5,O=C(N/N=C/c1c(Cl)[nH]c2ccccc12)c1sc2ccccc2c1Cl,-4.8% (inactive)
6,COc1cccc(CNCCc2c[nH]c3ccccc23)c1OCc1ccccc1F,-3.5% (inactive)
7,CCN(CC)C(=O)CS(=O)CC(=O)Nc1cc(OCCOC)c(Cl)cc1Cl (stereo not given),-14% (inactive)
8,O=C(Nc1ccccc1C(=O)O)c1cc(S(=O)(=O)N2CCCCC2)cs1,-13.4% (inactive)
9,Cc1cc(C)n(-c2cc(Oc3ccccc3)ncn2)n1,-14.1% (inactive)
10,O=C(NCc1ccco1)C(=O)c1cn(CC(=O)N2CCCCCC2)c2ccccc12,-1.5% (inactive)
11,Cc1ccc(CCC(=O)Nc2ncc(Cc3cc(Cl)ccc3Cl)s2)o1,94.1% (active)
12,Cc1cc(C)c2c3c(sc2n1)C(c1ccccc1)C(C#N)=C(N)O3 (stereo not given),7.5% (inactive)
13,CCCC(=O)Nc1nc2ccc(NC(=O)c3c(F)c(F)c(OC)c(F)c3F)cc2s1,88.8% (active)
14,Cc1cc(C(=O)N/N=C/c2cc([N+](=O)[O-])cc(C)c2O)n[nH]1,87.3% (active)
15,Nc1nnc(SCC(=O)OCc2ccc(Cl)c(Cl)c2)s1,86.8% (active)
16,Cn1nnc(NC(=O)CSc2ncn[nH]2)n1,53.1% (active)
17,C=CCn1c(SCC(=O)NCc2ccccc2)nnc1-c1cc(Br)ccc1O,55.6% (active)
18,COCc1c(C(=O)N/N=C/C2CC=CCC2)nnn1-c1nonc1N (stereo not given),6.9% (inactive)
19,CCOc1ccc(NC(=O)COc2ccc(C(=O)NC3CCCc4ccccc43)cc2OC)cc1 (stereo not given),-14.3% (inactive)
20,O=C(Cn1ncc(N2CCCC2)c(Br)c1=O)c1ccc(Cl)cc1,-71.1% (inactive)
21,CCCc1nc(SCC(=O)Nc2ccc(S(=O)(=O)N(C)C)cc2)c2ccccc2n1,-11.7% (inactive)
22,Cc1ccc(S(=O)(=O)N(C)c2ccc(OCC(=O)NC3=NCCS3)cc2)cc1,-2.9% (inactive)
23,O=C(NCc1ccccc1)C1=C[C@@H](c2ccc(C(F)(F)F)cc2)C[C@@H](OCc2ccc(CO)cc2)O1,-9.6% (inactive)
24,CCOc1ccccc1NC(=O)CCc1ccc(C)o1,9.7% (inactive)

row,SMILES,inhibition
1,COc1ccc(N2C(=O)CC(SC(C)C)C2=O)cc1 (stereo not given),-20.2% (inactive)
2,CCOC(=O)c1c(C)[nH]c(C2=NNC(=NC(C)COC)SC2)c1C (stereo not given),-102% (inactive)
3,Cc1cc(N2CCOCC2)nc2ccc(NC(=S)N3CCN(Cc4ccccc4)CC3)cc12,-3.7% (inactive)
4,Cc1ccc(NC(=O)OCc2cncs2)cc1,-41.4% (inactive)
5,CCCC1=Nc2cc(C(=O)NCc3ccco3)ccc2Sc2ccccc21,90.1% (active)
6,N=C1/C(=C/c2cccn2-c2cccc([N+](=O)[O-])c2)C(=O)N=C2SC=CN12,17.8% (inactive)
7,C=CCOC(=O)C1=C(C)NC(SCC(=O)OCC)=C(C#N)C1c1ccc(C)cc1 (stereo not given),-6.5% (inactive)
8,CCOC(=O)N1CCN(S(=O)(=O)c2ccc(C(=O)Nc3ccc(F)cc3F)cc2)CC1,92.2% (active)
9,CCOc1ccc(-n2c(O)c(/C=N/Nc3nnc(C)c(=O)[nH]3)c3ccccc3c2=O)cc1,-5.3% (inactive)
10,CN(Cc1ccc2nsnc2c1)Cc1nc(Cc2cccc(F)c2)no1,-3.3% (inactive)
11,CC(Sc1nnnn1C)C(=O)NC(=O)NC1CCCCC1 (stereo not given),-31% (inactive)
12,Cc1ccc(OCC(=O)N/N=C/c2ccncc2)cc1,0.8% (inactive)
13,O=C(CSc1nc2ccc(Nc3nc(N4CCOCC4)nc(N4CCOCC4)n3)cc2s1)NCc1ccco1,-2.6% (inactive)
14,Cc1ccc(CNC(=O)C2CC(=O)N(C3CCCCCCC3)C2)cc1 (stereo not given),-17.8% (inactive)
15,CCn1c(Cc2ccccc2)nnc1SCC(=O)Nc1ccccc1,-1.3% (inactive)
16,CC(=O)N1CCN(S(=O)(=O)c2cccc(C(=O)NC3CCC(C)CC3)c2)CC1 (stereo not given),2.6% (inactive)
17,COC(=O)CSc1nccc(-c2cccs2)n1,8.1% (inactive)
18,Cc1cc2c(c(=O)n1Cc1ccco1)C(c1ccccc1)C(C#N)=C(N)O2 (stereo not given),-7.5% (inactive)
19,Cc1ccc2c(c1)C(O)(CC(=O)c1cccc(-n3cccc3)c1)C(=O)N2 (stereo not given),-4.6% (inactive)
20,CC(C)c1nc2ccc(C(=O)O)cc2[nH]1,-1.3% (inactive)
21,COCCOC(=O)C1=C(C)NC(=O)CC1c1cc2c(cc1Br)OCO2 (stereo not given),3.7% (inactive)
22,Cc1ccc(C(=O)NC(C)c2ccccc2)cc1Br (stereo not given),25.6% (inactive)
23,Cc1nnc(-c2ccc(Oc3ccc(C)c(C)c3)c([N+](=O)[O-])c2)o1,11.5% (inactive)
24,S=c1[nH]nc(-c2cccnc2)n1/N=C/C(Cl)=C\c1ccccc1,-36.5% (inactive)

row,SMILES,inhibition
1,CC1=NCCN1S(=O)(=O)c1cccc([N+](=O)[O-])c1,11.4% (inactive)
2,Nc1ccc(Oc2ccc(Cl)cc2)cc1,11.4% (inactive)
3,C=CS(=O)c1sc(Cl)c(N2CCOCC2)c1[N+](=O)[O-] (stereo not given),83.2% (active)
4,O=c1[nH]n(-c2cccc(Cl)c2)c2ncccc12,-4.8% (inactive)
5,CCOc1ccc(Br)cc1S(=O)(=O)Nc1cccc(S(=O)(=O)N(CC)CC)c1,-7% (inactive)
6,CCN(CC)S(=O)(=O)c1ccc(N2CCCC2)c(NS(=O)(=O)c2cccs2)c1,7.7% (inactive)
7,COc1ccc(NC(=O)/C(Cl)=C(/Cl)S(=O)Cc2ccc(C)cc2)cn1 (stereo not given),91.7% (active)
8,O=C1c2cccc3c([N+](=O)[O-])ccc(c23)C(=O)N1CC1CCCO1 (stereo not given),53% (active)
9,CCOC(=O)c1c(C)[nH]c2c1-c1ccccc1C(=O)C2=O,95.9% (active)
10,COc1cccc(/C=N/Nc2ncc(C(F)(F)F)cc2Cl)c1O,80.5% (active)
11,CCOc1cc(CNn2c(C)nnc2SCC(=O)NC(C)(C)C)ccc1OCC(=O)NC(C)(C)C,21.4% (inactive)
12,Cc1ccc(NC(=O)c2ccn(C(=O)Nc3ccccc3)n2)c(C)c1,-34.7% (inactive)
13,COc1ccc(Br)cc1/C=N/NC(=O)c1cccc(S(=O)(=O)N2CCOCC2)c1,-16.1% (inactive)
14,CSc1nc(-c2ccccc2)nc(C(Cl)Cl)n1,48.7% (active)
15,CCOC(=O)C1=C(C)Nc2nc3ccccc3n2C1c1cccs1 (stereo not given),6.6% (inactive)
16,Cc1ccc(-n2[nH]c(C)c(/C=N/NC(=O)c3cccc([N+](=O)[O-])c3)c2=O)cc1C,-33.1% (inactive)
17,O=C(COc1cc(Cl)c(Cl)cc1Cl)NC(=O)NC1CCCC1,45.2% (active)
18,Cc1cc(C)n(CC(O)CN(c2ccccc2)S(=O)(=O)c2ccc3ccccc3c2)n1 (stereo not given),1.9% (inactive)
19,Oc1ccc(/C=N/N(Cc2ccccc2)c2ccccc2)cc1,-13.4% (inactive)
20,CC(=O)c1ccc(Oc2cc(C)nc(-n3nc(C)cc3C)n2)cc1,93.7% (active)
21,Cc1nc([N+](=O)[O-])c(NCCCO)n1Cc1ccccc1,6.3% (inactive)
22,COC(=O)/C=C\C(=O)Nc1cccc([N+](=O)[O-])c1,65% (active)
23,O=C(CSc1ncn[nH]1)Nc1nsc(-c2ccccc2)n1,-2.5% (inactive)
